# Values joined by “and” are separate entries in the source; they are usually repeats but may differ in a detail not shown here. Equal entries are not always repeated. Screen size: about 340,000 compounds; about 12,000 (3.5%) were called active. About 18% were inconclusive and are not listed. The call rests on the fitted dose curve; in most records, active means well fitted inhibition curve with a large enough effect; inconclusive means small, poorly fitted or top-dose-only effect, or another doubt; inactive means no such curve, though single readings can be large or run the other way. What follows is part of a selection rich in actives, with near analogues and random picks from the rest. More than one record can exist for a structure, and the calls need not agree.
# Assay: qHTS Assay for Inhibitors of Hepatitis C Virus (HCV)
# Settings: Huh7.5.1 HCVcc-Cre infection, luciferase reporter, 44 h; series mostly up to 41.8 µM; activity change, negative = inhibition: at the top concentration
# Outline: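 Whole-lifecycle infectious HCVcc-Cre system; cells 1,000/well, compound then virus (~0.5 moi) added 4 h after plating, 44 h culture. Luciferase read 15 sec following 15 min substrate incubation, room temp.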
# On the % scale 0 is the no-effect control and ±100 the full control effect; potency means the concentration at half of the fitted maximal effect.
Structure (SMILES),"activity change, negative = inhibition",Potency
O=C(CCCO)N/N=C/c1cc(Br)ccc1O,12.6% (inactive),–
COc1ccc(C(CNC(=O)c2ccc(NS(=O)(=O)c3ccc(F)c(C)c3)cc2)N(C)C)cc1 (stereo not given),-7.07% (inactive),–
CCC1([N+](=O)[O-])COC(c2ccc(C(C)C)cc2)OC1 (stereo not given),-0.561% (inactive),–
O=[N+]([O-])c1cc(C(F)(F)F)ccc1NCCc1ccncc1,-0.741% (inactive),–
O=C(O)c1cc(S(=O)(=O)Nc2ccc3cn[nH]c3c2)ccc1Br,7.46% (inactive),–
N#CCN(C(=O)COC(=O)C1CC2CCCC(C1)C2=O)c1ccccc1 (stereo not given),3.03% (inactive),–
Cc1c(Cl)c([N+](=O)[O-])nn1CCCC(=O)Nc1cc(Cl)ccc1Cl,-20.9% (inactive),–
COc1ccc(NC(=O)c2cnc(NS(=O)(=O)c3ccccc3)nc2)cc1,19.5% (inactive),–
Brc1ccccc1CN1CCC(Cc2ccccc2)CC1,13.6% (inactive),–
Cc1ccc(N2CC(C(=O)Nc3ccc(S(=O)(=O)N4CCCC4)cc3)CC2=O)cc1C (stereo not given),0.4% (inactive),–
CCOC(=O)c1sc(N)c(C#N)c1COC(=O)C1=COCCO1,4.34% (inactive),–
COc1ccc(C(=O)OCC(=O)N2CC(=O)Nc3ccccc32)cc1Br,11.8% (inactive),–
COc1ccc(/C=N/Nc2nc3ccccc3o2)cc1OC,-3.83% (inactive),–
Cc1ccc(OCc2cc(C(=O)N(C)CCc3ccccc3)no2)cc1C,-9.29% (inactive),–
COC(=O)[C@@]1(C)[C@H]2C(=O)N(Cc3ccccc3)C(=O)[C@H]2[C@H]2CN=C(SCC3CC3)N21,-7.38% [at 8.37 µM] (inactive),–
O=C(CC1SCCNC1=O)Nc1ccc(Cl)c(Cl)c1 (stereo not given),13.4% (inactive),–
CC(C)(C)OC(=O)N1CCC(C(=O)Nc2cccc(C(=O)NCCc3ccccc3)c2)CC1,–,8.91 µM (active)
O=C(COc1ccccc1Cl)N1N=C(c2cccs2)CC1c1ccco1 (stereo not given),-14.1% (inactive),–
Cc1ccc(-n2nc3c(=O)n(C(C)C(=O)NCc4ccc5c(c4)OCO5)nc(C)c3c2C)cc1 (stereo not given),–,11.2 µM (active)
COc1ccc(S(=O)(=O)N2CCCCCC2)cc1C(=O)N(C)Cc1cccc(OC)c1OC,1.99% (inactive),–
CC(=O)Nc1cccc(C(=O)Nc2nc(C)cs2)c1,-2.74% (inactive),–
Nc1ncnc2c1ncn2[C@@H]1O[C@H](CNCc2cccn2-c2nccs2)[C@@H](O)[C@H]1O,7.72% (inactive),–
CCOC(=O)C[C@H]1c2ccc(C(F)(F)F)cc2S(=O)(=O)N1c1ccccc1,-10.1% (inactive),–
O=C1/C(=C/c2ccc(F)cc2)SC(=S)N1CCCC(=O)N1CCCCC1CCO (stereo not given),–,11.2 µM (active)
Nc1nonc1-n1nnc(C(=O)N/N=C/c2ccccc2O)c1CN1CCCC1,-7.74% (inactive),–
CCCCn1c(=S)[nH]c2ccccc2c1=O,-12.8% (inactive),–
O=C(CN1C(=O)NC2(CCCCCC2)C1=O)NCc1ccc(F)cc1,3.95% (inactive),–

Structure (SMILES),"activity change, negative = inhibition",Potency
CCOC(=O)c1ccccc1NC(=O)COC(=O)C(Cc1c[nH]c2ccccc12)NC(C)=O (stereo not given),17% (inactive),–
O=C(OCC(=O)N1CCc2ccccc21)C1CCCN1S(=O)(=O)c1ccc(Cl)cc1 (stereo not given),6.57% (inactive),–
Cc1ccc(S(=O)(=O)Nc2nc(CN3CCOCC3)nc3sc(C)c(C)c23)cc1,14.3% (inactive),–
Cc1ccc(C)c(N2CCN(C(=O)CCc3nc4ccccc4[nH]3)CC2)c1,3.71% [at 8.37 µM] (inactive),–
Cc1cc(C)c(-c2c(O)c3ccccc3n(C)c2=O)c(C)c1,–,11.2 µM (active)
CC(C)(C)n1nnnc1C(c1ccc(F)cc1)N1CCN(Cc2ccc3c(c2)OCO3)CC1 (stereo not given),-0.102% (inactive),–
COc1ccc(CCC(=O)Nc2ccc(Cl)c(S(=O)(=O)N3CCOCC3)c2)cc1OC,–,11.2 µM (active)
CCN(CC)CCNC(=O)c1cc(S(C)(=O)=O)ccc1OC,–,inactive and 35.5 µM (active)
CCOC(=O)C/C(C)=N\Nc1ccc([N+](=O)[O-])cc1[N+](=O)[O-],-10.9% (inactive),–
COc1ccccc1CNS(=O)(=O)c1cc2c3c(c1)CCC(=O)N3CCC2,-27.5% (inactive),–
Cc1cccc(NC(=O)Nc2ccc(OCc3ccccc3)cc2)n1,-13.2% (inactive),–
CCC(=O)NCc1cc(-c2nn(C)c(=O)c3ccccc23)ccc1OC,-2.55% (inactive),–
CCc1ccc(CNC(=O)C2CCN(c3nnc(C)c4c(C)n(-c5ccc(C)cc5)nc34)CC2)cc1,–,8.91 µM (active)
O=C(NCCCN1CCOCC1)c1ccc2c(c1)N(Cc1cccc(F)c1)C(=O)c1ccccc1S2,-10.1% (inactive),–
COc1cccc(C=CC(=O)C=CC=Cc2ccccc2)c1,0.583% (inactive),–
O=C1c2ccccc2S(=O)(=O)c2cc(N3CCN(c4ccccn4)CC3)ccc21,10.4% (inactive),–
CCOc1cc(/C=C(\C#N)c2nc(-c3cccs3)c(NC(C)=O)s2)ccc1O,–,0.891 µM (active)
CCCCNC(=O)CSc1nc2n[nH]c(C)c2c(=N)n1-c1cccc(Cl)c1C,–,15.8 µM (active)
O=C(COC(=O)c1n[nH]c2ccccc12)Nc1ccccc1Br,-0.82% (inactive),–
O=C(Nc1ccc(F)cc1)C(=O)c1cn(CC(=O)N2CCOCC2)c2ccccc12,2.94% (inactive),–
COc1ccc(CNC(=O)CN2C(=O)c3ccccc3S2(=O)=O)cc1,-10.1% (inactive),–
Cc1ccnc(SCCn2c(Br)nc3c2c(=O)[nH]c(=O)n3C)n1,-9.01% (inactive),–
O=C(N/N=C/c1ccccn1)c1cccnc1,9.35% (inactive),–
COc1ccc(CCC(=O)N2CCN(S(=O)(=O)c3ccc(OC)cc3)CC2)cc1,-8.57% (inactive),–
CN1CCN(c2ccc(NC(=O)c3cc(Cl)c4c(c3)OCCO4)cc2)CC1,–,10 µM (active)
Cc1ccsc1C(=O)NC1CCCCC1C (stereo not given),4.79% (inactive),–
O=C(NNC(=O)C(O)c1ccccc1)NC1CCCCC1 (stereo not given),12.7% (inactive),–

Structure (SMILES),"activity change, negative = inhibition",Potency
CCOC(=O)Nc1ccc2c(c1)N(C(=O)CCN1CCN(CCO)CC1)c1ccccc1CC2,6.1% (inactive),–
COc1ccccc1CNS(=O)(=O)c1cc(C(=O)NCc2ccccn2)c(Cl)cc1Cl,-7.19% (inactive),–
Cc1c(-c2ccccc2)nc(N)c(C#N)c1-c1cccs1,17.7% (inactive),–
Cc1ccc(S(=O)(=O)c2ccc(Oc3ccccc3)cc2)cc1,-27.1% (inactive),–
COc1ccccc1NC1=NC2(CCCC2)N=C(N)N1,8.21% (inactive),–
O=C(OCCOc1ccccc1Cl)c1cc(S(=O)(=O)N2CCCCC2)ccc1N1CCOCC1,–,2.51 µM (active)
CC(=O)c1cc(CN2CCC(n3nccc3NC(=O)c3ccccc3Cl)CC2)cs1,2.88% (inactive),–
C=CC[C@@H](CC(=O)N[C@@H](CO)Cc1ccccc1)C(=O)NCCOC(=O)[C@@H](CC=C)CC(=O)OC(C)(C)C,21.7% (inactive),–
Cc1sc2nc(CSCC(=O)NC3CCCCC3)[nH]c(=O)c2c1C,6.44% (inactive),–
COc1cc(F)c(C2=CC(=O)CC(C)(C)C2)cc1F,0.584% (inactive),–
Cc1ccccc1OCC(=O)Nc1ccc(S(=O)(=O)N2CCOCC2)cc1,-9.36% (inactive),–
Cc1ccc(C2(C)NC(=O)N(CC(=O)N3CC(=O)Nc4ccccc43)C2=O)cc1 (stereo not given),13.9% (inactive),–
COc1cc(/C=C/CNC[C@H]2O[C@@H](n3cnc(C(N)=O)n3)[C@H](O)[C@@H]2O)ccc1O,9.64% (inactive),–
O=C(C[C@@H]1C/C=C\CCC(=O)OC[C@@H]2CCCN2C1=O)NCCO,25.9% (inactive),–
O=C1c2ccccc2C(=O)N1CCCCCCN1C(=O)c2ccccc2C1=O,7.88% (inactive),–
CCCCN1CC(COCc2ccccc2)OCCS1(=O)=O (stereo not given),-20.5% (inactive),–
CC1(C)Cc2ccccc2-c2[nH]c(=S)[nH]c(=O)c21,25.9% (inactive),–
CCOc1cc(N2CCOCC2)c(OCC)cc1NC(=O)C1=NN(c2cccc(C)c2)C(=O)CC1,-28.7% (inactive),–
CCOC(=O)C1(Cc2cccc(OC)c2)CCN(Cc2csc(C(C)=O)c2)CC1,–,22.4 µM (active)
COc1c(C)c2c(c(O)c1C/C=C(\C)CCC(=O)O)C(=O)OC2,–,2 µM (active)
CCc1ccc2oc(-c3ccc(N)cc3)nc2c1,–,12.6 µM (active)
Nc1cc(=O)n(Cc2ccccc2)c(=O)n1Cc1ccccc1,19.8% (inactive),–
O=C(COC(=O)COc1ccccc1F)Nc1cccc(S(=O)(=O)N2CCCCC2)c1,2.99% (inactive),–
O=C(NN=CC=Cc1ccccc1)C(O)C(O)C(=O)NN=CC=Cc1ccccc1 (stereo not given),14.2% (inactive),–
Cc1cccc2sc(N(CCCN(C)C)C(=O)CCS(=O)(=O)c3ccccc3)nc12,7.99% (inactive),–
CCc1c(Nc2ccccc2Cl)nc(N)[nH]c1=O,7.34% (inactive),–
COc1ccc(/C=C2\SC(=S)N(CCCC(=O)NC3CCCC3)C2=O)cc1OC,-0.548% (inactive),–

Structure (SMILES),"activity change, negative = inhibition",Potency
O=C(NCCc1ccccc1)c1cccc(NC(=O)c2ccccc2)c1,-4.33% (inactive),–
O=C(CCc1ccccc1Cl)Nc1ccc(S(=O)(=O)Nc2nccs2)cc1,1.35% (inactive),–
O=C1C=C(NS(=O)(=O)c2ccccc2)C(=O)c2ccccc21,-5.95% (inactive),–
O=C1CC(c2ccccc2)C(c2ccccc2)=NN1 (stereo not given),-4.55% (inactive),–
COc1cccc(NC(=S)N(CCc2c(C)[nH]c3ccccc23)Cc2ccco2)c1,–,25.1 µM (active)
CC(=O)c1c(OCC(=O)N(C)C2CCCCC2)ccc2c(C)cc(=O)oc12,-5.03% (inactive),–
CCOc1ccc(S(=O)(=O)Nc2ccc(C(=O)NCCCN3CCCC3=O)cc2)cc1,-0.358% (inactive),–
Cc1ccc(S(=O)(=O)N(C)C)cc1NC(=O)C1Cc2ccccc2CN1C(=O)c1ccco1 (stereo not given),6.19% (inactive),–
COc1ccc(CNC(=O)COC(=O)C2=Cc3ccccc3OC2)cc1,5.91% (inactive),–
COc1ccccc1N1CC(O)=C(c2nc3ccccc3s2)C1=N,–,11.2 µM (active)
CCCOc1ccc(N/C=C/C(=O)C(C)(C)C)cc1,3.9% (inactive),–
O=C(CC1Sc2ccccc2NC1=O)NNc1ccc(Cl)c(Cl)c1 (stereo not given),-2.07% (inactive),–
Cc1nnc(NC(=O)Nc2ccc(Cl)c(Cl)c2)s1,–,14.1 µM (active)
CCOC(=O)Cn1c(SC)nc2sc3c(c2c1=O)CC(C)(C)OC3,-22% (inactive),–
NS(=O)(=O)c1cccnc1Nc1cccc(Cl)c1,-3.49% (inactive),–
CC(C)(C)OC(=O)C[C@@H]1C/C=C\C[C@H](CC(=O)N[C@@H](CO)Cc2ccccc2)C(=O)N[C@H](Cc2ccccc2)COC1=O,-11.5% (inactive),–
CCOc1ccc(C(=O)Nc2cc(OC)ccc2OC)cc1,–,8.91 µM (active)
CCOc1cc(N2CCOCC2)c(OCC)cc1NC(=O)COc1cccc2cccnc12,–,7.94 µM (active)
O=C1c2ccccc2C(=O)N1CCC#Cc1ccc2cc(C3(O)CCCCC3)oc(=O)c2c1,-24.6% (inactive),–
Cc1nn(C)cc1/C=C1\CCC/C(=C\c2cn(C)nc2C)C1=O,–,10 µM (active)
COc1ccccc1C(=O)c1ccccc1C(=O)c1ccccc1,-3.41% (inactive),–
CCCCn1c(SCC(=O)NCC2CCCO2)nc2ccc(N3CCOCC3)cc2c1=O (stereo not given),-14.7% (inactive),–
CN(CC(=O)O)C(=O)c1ccccc1,-4.81% (inactive),–
CN1C(C(=O)NCc2ccco2)CC2Cn3c(nc4ccccc43)C21 (stereo not given),10.9% (inactive),–

# Reference: PubChem BioAssay AID651820 (National Center for Advancing Translational Sciences (NCATS), 2012)
